Residue numbers refer to the chain shown, from its start.
How the values were obtained:
Assay in all cases: PBM; 200 nM protein, PBS
Settings in all cases: dsDNA, one strand shown
[1] = target: NKX2-5 (Homo sapiens, UniProt P52952 125-210, R139K)
[2] = target: ALX1 (Homo sapiens, UniProt Q15699 118-204, L144V)
[3] = target: ALX1 (Homo sapiens, UniProt Q15699 118-204, L144R)
[4] = target: ALX1 (Homo sapiens, UniProt Q15699 118-204)
[5] = target: NKX2-5 (Homo sapiens, UniProt P52952 125-210)
[6] = target: T1, NKX2-4 (Homo sapiens, UniProt Q9H2Z4 175-261, P217L)
T1 sequence: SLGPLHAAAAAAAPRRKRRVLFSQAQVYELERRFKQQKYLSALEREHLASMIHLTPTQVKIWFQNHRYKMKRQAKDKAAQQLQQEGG

[7] = target: T2, NKX2-4 (Homo sapiens, UniProt Q9H2Z4 175-261, T231S)
T2 sequence: T1 sequence with L43P, T57S

[8] = target: T3, NKX2-4 (Homo sapiens, UniProt Q9H2Z4 175-261)
T3 sequence: T1 sequence with L43P

[9] = target: T4, NKX2-6 (Homo sapiens, UniProt A6NCS4 118-204, R150C)
T4 sequence: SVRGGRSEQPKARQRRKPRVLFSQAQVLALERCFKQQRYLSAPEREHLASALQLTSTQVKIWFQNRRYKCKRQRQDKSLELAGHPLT

[10] = target: T5, NKX2-6 (Homo sapiens, UniProt A6NCS4 118-204)
T5 sequence: T4 sequence with C33R

[11] = target: T6, NKX2-4 (Homo sapiens, UniProt Q9H2Z4 175-261, R246Q)
T6 sequence: T1 sequence with L43P, R72Q

[12] = target: T7, NKX2-6 (Homo sapiens, UniProt A6NCS4 118-204, F151L)
T7 sequence: T4 sequence with C33R, F34L

[13] = target: NKX3-2 (Homo sapiens, UniProt P78367 192-278, P234S)
Chain of NKX3-2 (Homo sapiens, UniProt P78367 192-278, P234S) (P78367 192-278 P234S): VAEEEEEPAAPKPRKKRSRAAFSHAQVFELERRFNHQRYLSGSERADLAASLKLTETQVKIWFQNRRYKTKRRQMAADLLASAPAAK

[14] = target: NKX3-2 (Homo sapiens, UniProt P78367 192-278)
Chain of NKX3-2 (Homo sapiens, UniProt P78367 192-278) (P78367 192-278): as the sequence (P78367 192-278 P234S) above, with S43P counted along it

[15] = target: HOXB4 (Homo sapiens, UniProt P17483 148-234)
Chain of HOXB4 (Homo sapiens, UniProt P17483 148-234) (P17483 148-234): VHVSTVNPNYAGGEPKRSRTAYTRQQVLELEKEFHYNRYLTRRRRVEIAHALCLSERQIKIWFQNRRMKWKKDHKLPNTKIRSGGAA

[16] = target: HOXB4 (Homo sapiens, UniProt P17483 148-234, V174I)
Chain of HOXB4 (Homo sapiens, UniProt P17483 148-234, V174I) (P17483 148-234 V174I): as the sequence (P17483 148-234) above, with V27I counted along it

Chain of NKX2-5 (Homo sapiens, UniProt P52952 125-210, R139K) (P52952 125-210 R139K): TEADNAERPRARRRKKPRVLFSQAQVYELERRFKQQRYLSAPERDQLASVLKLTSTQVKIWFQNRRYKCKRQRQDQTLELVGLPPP
Chain of NKX2-5 (Homo sapiens, UniProt P52952 125-210) (P52952 125-210): as the sequence (P52952 125-210 R139K) above, with K15R counted along it
Chain of ALX1 (Homo sapiens, UniProt Q15699 118-204) (Q15699 118-204): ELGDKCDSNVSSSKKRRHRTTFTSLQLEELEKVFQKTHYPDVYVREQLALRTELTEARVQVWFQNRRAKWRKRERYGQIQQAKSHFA
Chain of ALX1 (Homo sapiens, UniProt Q15699 118-204, L144R) (Q15699 118-204 L144R): as the sequence (Q15699 118-204) above, with L27R counted along it
Chain of ALX1 (Homo sapiens, UniProt Q15699 118-204, L144V) (Q15699 118-204 L144V): as the sequence (Q15699 118-204) above, with L27V counted along it

## CCGGCGCG
[1]
  binding signal: 8.28 upbm affinity estimate (log intensity, higher = more binding, comparable within an allelic series)
[2]
  binding signal: 6.28 upbm affinity estimate (log intensity, higher = more binding, comparable within an allelic series)
[3]
  binding signal: 6.34 upbm affinity estimate (log intensity, higher = more binding, comparable within an allelic series)
[4]
  binding signal: 6.04 upbm affinity estimate (log intensity, higher = more binding, comparable within an allelic series)
[5]
  binding signal: 8.51 upbm affinity estimate (log intensity, higher = more binding, comparable within an allelic series)

## CCACTTTA
[1]
  binding signal: 12.7 upbm affinity estimate (log intensity, higher = more binding, comparable within an allelic series)
[6]
  binding signal: 12.6 upbm affinity estimate (log intensity, higher = more binding, comparable within an allelic series)
[7]
  binding signal: 13 upbm affinity estimate (log intensity, higher = more binding, comparable within an allelic series)
[8]
  binding signal: 12.5 upbm affinity estimate (log intensity, higher = more binding, comparable within an allelic series)
[9]
  binding signal: 12 upbm affinity estimate (log intensity, higher = more binding, comparable within an allelic series)
[2]
  binding signal: 8.4 upbm affinity estimate (log intensity, higher = more binding, comparable within an allelic series)
[10]
  binding signal: 13.5 upbm affinity estimate (log intensity, higher = more binding, comparable within an allelic series)
[3]
  binding signal: 8.44 upbm affinity estimate (log intensity, higher = more binding, comparable within an allelic series)
[11]
  binding signal: 13.1 upbm affinity estimate (log intensity, higher = more binding, comparable within an allelic series)
[12]
  binding signal: 10.8 upbm affinity estimate (log intensity, higher = more binding, comparable within an allelic series)
[13]
  binding signal: 13 upbm affinity estimate (log intensity, higher = more binding, comparable within an allelic series)
[4]
  binding signal: 8.77 upbm affinity estimate (log intensity, higher = more binding, comparable within an allelic series)
[5]
  binding signal: 12.7 upbm affinity estimate (log intensity, higher = more binding, comparable within an allelic series)
[14]
  binding signal: 13.1 upbm affinity estimate (log intensity, higher = more binding, comparable within an allelic series)

## ATTACGTA
[1]
  binding signal: 10.3 upbm affinity estimate (log intensity, higher = more binding, comparable within an allelic series)
[5]
  binding signal: 10.3 upbm affinity estimate (log intensity, higher = more binding, comparable within an allelic series)

## CCCGGCGG
[1]
  binding signal: 8.56 upbm affinity estimate (log intensity, higher = more binding, comparable within an allelic series)
[15]
  binding signal: 7.64 upbm affinity estimate (log intensity, higher = more binding, comparable within an allelic series)
[16]
  binding signal: 7.61 upbm affinity estimate (log intensity, higher = more binding, comparable within an allelic series)
[5]
  binding signal: 8.58 upbm affinity estimate (log intensity, higher = more binding, comparable within an allelic series)

## CACGCGTG
[1]
  binding signal: 8.8 upbm affinity estimate (log intensity, higher = more binding, comparable within an allelic series)
[15]
  binding signal: 7.77 upbm affinity estimate (log intensity, higher = more binding, comparable within an allelic series)
[16]
  binding signal: 7.9 upbm affinity estimate (log intensity, higher = more binding, comparable within an allelic series)
[5]
  binding signal: 8.74 upbm affinity estimate (log intensity, higher = more binding, comparable within an allelic series)

## CACTTAGA
[1]
  binding signal: 12.6 upbm affinity estimate (log intensity, higher = more binding, comparable within an allelic series)
[9]
  binding signal: 11.7 upbm affinity estimate (log intensity, higher = more binding, comparable within an allelic series)
[10]
  binding signal: 13.6 upbm affinity estimate (log intensity, higher = more binding, comparable within an allelic series)
[12]
  binding signal: 10.8 upbm affinity estimate (log intensity, higher = more binding, comparable within an allelic series)
[13]
  binding signal: 12.6 upbm affinity estimate (log intensity, higher = more binding, comparable within an allelic series)
[5]
  binding signal: 12.4 upbm affinity estimate (log intensity, higher = more binding, comparable within an allelic series)
[14]
  binding signal: 12.8 upbm affinity estimate (log intensity, higher = more binding, comparable within an allelic series)

## GCCACTTA
[1]
  binding signal: 13.3 upbm affinity estimate (log intensity, higher = more binding, comparable within an allelic series)
[6]
  binding signal: 12.7 upbm affinity estimate (log intensity, higher = more binding, comparable within an allelic series)
[7]
  binding signal: 13 upbm affinity estimate (log intensity, higher = more binding, comparable within an allelic series)
[8]
  binding signal: 12.5 upbm affinity estimate (log intensity, higher = more binding, comparable within an allelic series)
[9]
  binding signal: 12.2 upbm affinity estimate (log intensity, higher = more binding, comparable within an allelic series)
[10]
  binding signal: 14 upbm affinity estimate (log intensity, higher = more binding, comparable within an allelic series)
[11]
  binding signal: 13.2 upbm affinity estimate (log intensity, higher = more binding, comparable within an allelic series)
[12]
  binding signal: 11.2 upbm affinity estimate (log intensity, higher = more binding, comparable within an allelic series)
[13]
  binding signal: 13.3 upbm affinity estimate (log intensity, higher = more binding, comparable within an allelic series)
[5]
  binding signal: 13.1 upbm affinity estimate (log intensity, higher = more binding, comparable within an allelic series)
[14]
  binding signal: 13.4 upbm affinity estimate (log intensity, higher = more binding, comparable within an allelic series)

## AAGTGGAT
[1]
  binding signal: 12.5 upbm affinity estimate (log intensity, higher = more binding, comparable within an allelic series)
[6]
  binding signal: 12.5 upbm affinity estimate (log intensity, higher = more binding, comparable within an allelic series)
[7]
  binding signal: 12.8 upbm affinity estimate (log intensity, higher = more binding, comparable within an allelic series)
[8]
  binding signal: 12.3 upbm affinity estimate (log intensity, higher = more binding, comparable within an allelic series)
[9]
  binding signal: 11.8 upbm affinity estimate (log intensity, higher = more binding, comparable within an allelic series)
[10]
  binding signal: 13.3 upbm affinity estimate (log intensity, higher = more binding, comparable within an allelic series)
[11]
  binding signal: 12.9 upbm affinity estimate (log intensity, higher = more binding, comparable within an allelic series)
[12]
  binding signal: 10.7 upbm affinity estimate (log intensity, higher = more binding, comparable within an allelic series)
[13]
  binding signal: 12.8 upbm affinity estimate (log intensity, higher = more binding, comparable within an allelic series)
[5]
  binding signal: 12.5 upbm affinity estimate (log intensity, higher = more binding, comparable within an allelic series)
[14]
  binding signal: 12.8 upbm affinity estimate (log intensity, higher = more binding, comparable within an allelic series)

From paper PMC11006913
